# aSyn 5UTR inh – 5' untranslated region of α-synuclein, MLPCN primary screen. inhibition, % (tested at 7.5 µM). alpha-synuclein 5'UTR reporter, inhibitor activity. AID 1813. actives 0.82% (n = 300,000); in the data active = inhibition above about 60%;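 also: H4 neuroglioblastoma cells stably carrying SNCA 5'UTR luciferase fusion; 0% = DMSO wells and 100% = positive control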
# IEC-6 tox – kills IEC-6 intestinal cells in KLF5 counter-screen; IEC-6 cytotoxicity, luminescence viability; actives 0.78% (n = 290,000); inhibition, % at 5 µM; AID 1825; in the data active = inhibition above about 22%;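 also: 0% = plate median of test compound wells and 100% = cytotoxic reference compound wells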
# SKKanGAS inh – blocks kanamycin growth of S. pyogenes SKKanGAS strain; BacTiter-Glo, 6 h; inhibition, % at 7.5 µM; actives 1.3% (n = 300,000); AID 1662;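 active = mean replicate score, as percent of positive control median, at least 50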;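 also: strain carries kanamycin resistance gene driven by streptokinase promoter and grows in 40 µg/ml kanamycin; loss of luminescence reflects streptokinase promoter inhibition or plain growth inhibition; 0% = median of DMSO wells and 100% = positive control at its reference dose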
# KLF5 inh – suppresses KLF5 promoter-driven expression. DLD-1 KLF5 promoter-luciferase reporter, luminescence. inhibition, % at 5 µM. actives 0.23% (n = 290,000);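 active = inhibition above a per-plate limit of that plate's mean compound inhibition plus 3 SD, cut at about 60% in these data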;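 also: 0% = DMSO wells and 100% = LY294002 at 200 µM; higher means less KLF5 promoter-driven luciferase light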
# CSC inhib – cancer stem cell inhibition | actives 1.1% (n = 300,000) | cancer stem cell-like cells viability, luminescence | inhibition, % at 7.5 µM; in the data active = inhibition above about 75%; tested in HMLE shEcad cells
# * marks the source's active call; other numbers are inactive results; nt = no result given; ! = not active in a repeat. Shown are actives, neighbours in structure and some others; about 3% of the full set was active somewhere.
SMILES,aSyn 5UTR inh,IEC-6 tox,SKKanGAS inh,KLF5 inh,CSC inhib
CNC(=O)c1c(NC(=O)c2ccc(S(=O)(=O)N3CCCCC3)cc2)sc2c1CCN(C(C)C)C2,1,-3,43,-34,-13
C/C(=N\Nc1ccc(Cl)c(C(=O)O)c1)c1ccc(Br)s1,-31,4,58*,-115,2
COCCn1c(N)c(C(=O)Nc2sc3c(c2C(=O)OC)CCCC3)c2nc3ccccc3nc21,20,-5,58*,-18,43
COc1cc(/C=C/c2ccc3cccc(OC)c3n2)c(OC(C)=O)c([N+](=O)[O-])c1,-26,6,9,-2,78*
CC(NC(=O)Cn1ncc(Cl)c(Cl)c1=O)C12CC3CC(CC(C3)C1)C2 (centres undefined),88*,25*,15,-6,116*
CC(C)Cc1nc2oc3c(Cl)ncnc3c2c2c1CCC2,33,-5,-9,-3,86*
O=[N+]([O-])c1ccc(-n2cnc3ccccc32)c([N+](=O)[O-])c1,-7,3,2,-4,-6
Cc1cc(-n2c(C)cc(C(=O)CCl)c2C)no1,119*,-6,-7,-15,-6
O=c1c2cn[nH]c2nc(SCc2c(F)cccc2F)n1-c1ccc(Cl)cc1,36,2,59*,2,52
Cc1ccc(S(=O)(=O)NC(=O)c2ccc(-c3ccc(-c4ccccc4)cc3)o2)c(C)c1,13,-7,25,15,82*
C/C(=N\Nc1ccc(C(=O)O)cc1)c1ccc(Cl)s1,-87,8,nt,-130,-9
O=C(Cn1cncn1)NCc1cc(F)ccc1F,1,-4,7,-39,-6
CCCS(=O)(=O)c1c(S(=O)(=O)CCC)c2c(C)cccn2c1C(=O)N/N=C/c1cc(O)cc(O)c1,10,22,26,31,132*
Cc1cccc(C)c1NC(=O)c1cnccn1,-10,-4,1,-29,-2
CC(=O)NS(=O)(=O)c1ccc(NC(=S)NC(=O)Cc2ccccc2)cc1,13,-11,-9,-9,-1
OC(COCCOc1ccc(Br)cc1)CN1CCN(Cc2ccccc2)CC1 (centres undefined),16,6,0,18,15
O=[N+]([O-])c1cccc(-c2csc(N/N=C/c3cccc(O)c3)n2)c1,-216,6,20,8,87*
COc1ccccc1OCC(=O)NCC1CCCN(Cc2cnn(C(C)C)c2)C1 (centres undefined),11,5,3,-9,-8
COc1ccc2nc(NC(=O)CSc3n[nH]c(N)n3)sc2c1,-23,nt,-12,nt,1
Cc1cc(/C=N/N2CCN(C)CC2)c(C)n1-c1ccc(Cl)cc1,-3,3,5,-20,5
Cc1cc(C)c2nc(NNC(=O)c3cc(=O)c4ccccc4o3)sc2c1,-12,4,85*,-39,79*
Cc1cccnc1NC1(C(F)(F)F)N=C(c2ccccc2)NC1=O (centres undefined),18,2,-3,17,-8
Cc1nn(C)c(C(=O)N2CCOCC2)c1Cl,5,10,4,8,-8
Cc1cc(-c2ccc(C(C)C)c(S(=O)(=O)Nc3cc(C)on3)c2)on1,-4,7,13,-6,-25
COc1ccc(C(=O)NCC(=O)OCC(=O)N2N=C(c3ccc(Cl)cc3)CC2c2ccco2)cc1OC (centres undefined),25,2,76*,8,7
SMILES,aSyn 5UTR inh,IEC-6 tox,SKKanGAS inh,KLF5 inh,CSC inhib
O=C(NC1CCCCC1)C(c1cccnc1)N(CCc1ccccc1)C(=O)Cc1cccs1 (centres undefined),-8,3,2,-1,-5
O=C(Nc1nc(COc2ccccc2)cs1)c1ccccc1F,-15,-4,3,1,4
Cc1sc2c(c1C)C(O)=C(C(=O)Nc1ccccc1)S(=O)(=O)N2C,-29,7,0,2,3
CCC(=O)OCC(=O)N=c1sccn1Cc1ccccc1Cl,4,-6,-6,-35,-13
COc1ccc(/C=N/Nc2nc(Nc3ccccc3)nc(N3CCCCC3)n2)cc1OC,-111,3,72*,-53,6
N[C@@H](Cc1cc(I)c(Oc2ccc(O)c(I)c2)c(I)c1)C(=O)O,-9,3,62*!,31,20
O=c1[nH]c(=S)[nH]c2c1C(c1ccc(Br)cc1)c1c([nH]c(=S)[nH]c1=O)O2,3,-12,5,-8,6
COc1cc2c(=O)n(CCCC(=O)NCC3CCCO3)c(=O)n(CC(=O)c3ccc(F)cc3)c2cc1OC (centres undefined),10,2,-12,-19,-20
Cn1ncc2c(Nc3cccc(Cl)c3)nc(Nc3cccc(Cl)c3)nc21,-1,-9,100*,-17,115*
CC(Oc1ccccc1C(N)=O)C(=O)Nc1ccc(S(=O)(=O)N2CCCC2)cc1 (centres undefined),-2,nt,13,nt,-6
CCS(=O)(=O)c1ccc(N=Nc2ccc(O)c3ncccc23)c(OC)c1,78*,-9,19,-13,nt
COc1ccc(/C=C/C(=O)NC(=S)NNC(=O)c2cc(OC)c(OC)c(OC)c2)cc1OC,33,-1,89*,-4,-3
CS(=O)(=O)Nc1ccccc1C(=O)Nc1cccc(Cl)c1,4,4,-7,1,76*
CCOc1ccc2nc(NC(=O)c3ccccn3)sc2c1,80*,13,81*,-34,94*
CCC(=O)NC(/C=C/c1ccccc1)c1cc([N+](=O)[O-])c2cccnc2c1O (centres undefined),-94,-4,41,-39,151*
COc1cc2c(cc1NC(=O)c1cccc(S(=O)(=O)N(C)C)c1)oc1ccccc12,-59,-5,22,-36,126*
COc1ccc(/C(C)=N/NC(=O)c2cccc(S(=O)(=O)N3CCCC3)c2)c(O)c1,78*,nt,11,nt,100*
O=C(Nc1ccccc1NC(=O)c1ccccc1F)c1ccccc1F,8,5,0,-32,-10
CCC1(c2ccc(F)cc2)NC(=O)N(CC(=O)Nc2ccc(C)c(S(=O)(=O)N3CCOCC3)c2)C1=O (centres undefined),-3,5,5,6,-1
CCCC(=O)NC(c1ccc(N(C)C)cc1)c1c(O)ccc2ccccc12 (centres undefined),-2,-8,4,2,-5
CC1CN(S(=O)(=O)c2ccc(C(=O)Nc3nnc(-c4ccccn4)o3)cc2)CC(C)O1 (centres undefined),-11,-8,12,-11,-6
Cc1cccc(-c2nnc3n2N=C(c2ccccc2)CS3)c1,63*,1,0,-16,19
COc1cccc(/C=C2/SC(=S)N(CC(=O)NNC(=O)c3ccccc3O)C2=O)c1,-9,-4,98*,20,nt
CCN(CC)c1ccc(/C=N/NC(=O)CCC(=O)NCc2ccccc2)c(O)c1,33,2,56*,26,82*
Nc1nonc1-n1nnc(C(=O)N/N=C/c2ccccc2)c1CN1CCc2ccccc21,-7,-1,26,-22,nt
O=C(NC(=S)Nn1cnc2c(cnn2-c2ccccc2)c1=O)c1ccc(Cl)cc1,17,0,6,-1,6
Cc1nn(-c2ccccc2)c(C)c1-c1nnc(-c2c(C)nn(-c3ccccc3)c2C)o1,-47,-6,57*,-3,25
Cc1ccc(/C=C/C(=O)NCCc2cccc(Cl)c2)o1,-12,3,-3,-41,23
CC1(C2CC2)NC(=O)N(CC(=O)NCC(=O)Nc2ccc(F)c(F)c2F)C1=O (centres undefined),nt,nt,nt,nt,-10

# From PubChem
